# Reference: PubChem BioAssay
# For some of these results: Entries with a potency or affinity are not part of this list. The list shows a part of the results. The source made the active and inactive calls. Unless noted, how the calls were made is not given here.
# Tests used:
# [1] = target: Cell division control protein 42 homolog (Homo sapiens) (UniProt P60953); assay: activated mutant Cdc42 GTP-binding inhibitors, dose response, biochemical, multiplex bead flow cytometry, Bodipy-FL-GTP (AID 1333;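 active means fitted half-maximal concentration within the tested dose range, moderate curve steepness, a statistically real signal drop, and little compound fluorescence or tag-binding interference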)
# Chain of Cell division control protein 42 homolog (Homo sapiens) (P60953 whole entry, looked up): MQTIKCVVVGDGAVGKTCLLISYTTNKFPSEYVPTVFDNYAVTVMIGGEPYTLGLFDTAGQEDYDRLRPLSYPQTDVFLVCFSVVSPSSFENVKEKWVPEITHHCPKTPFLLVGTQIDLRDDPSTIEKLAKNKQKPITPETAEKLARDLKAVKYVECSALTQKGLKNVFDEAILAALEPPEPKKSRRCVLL
# [2] = target: Cell division control protein 42 homolog (Homo sapiens) (UniProt P60953); assay: wildtype Cdc42 GTP-binding inhibitors, dose response, biochemical, multiplex bead flow cytometry, Bodipy-FL-GTP (AID 1334;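 active means fitted half-maximal concentration within the tested range, moderate curve steepness, significant signal drop, and little compound fluorescence or bead-linkage interference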); details: bead-based flow cytometry, Bodipy-FL-GTP binding to GST-Cdc42; at 100 µM (top of the series)
# [3] = system: Ras-related protein Rab-7a (dog), GTP binding; assay: Rab7 GTP binding inhibitors, potency, dose response, biochemical, wildtype, multiplex bead flow cytometry (AID 1336)
# [4] = target: Ras-related C3 botulinum toxin substrate 1 (Homo sapiens) (UniProt P63000); assay: wildtype Rac1 GTP binding inhibitors, dose response, biochemical, multiplex bead flow cytometry (AID 1340;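 active means dose curve with midpoint inside tested range, moderate steepness, plateau gap beyond fit error, low compound glow and bead-link interference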); details: GST-Rac1 beads, Bodipy-FL-GTP binding; at 100 µM (top of the series)
# [5] = target: GTPase HRas (Homo sapiens) (UniProt P01112); assay: activated Ras mutant GTP binding inhibitors, dose response, biochemical, multiplex bead flow cytometry (AID 1341;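 active means dose-response curve with midpoint inside the tested range, moderate steepness, significant amplitude and little compound fluorescence or bead-attachment interference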;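 further: GST-tagged constitutively activated Ras mutant immobilized on beads and multiplexed with other GTPases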)
# [6] = RPL19A-GFP modulators, yeast TOR pathway, confirmation, cell-based, S. cerevisiae, flow cytometry, cherry picks, mother/daughter gates (AID 2270;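 active means GFP response below 50% of the DMSO control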); details: S. cerevisiae RPL19A-GFP strain, 3 h, at 10 µM, stronger effect = lower value, 100 = same GFP as DMSO wells
# [7] = LAP4-GFP expression modulators in yeast, confirmation, cell-based, cherry picks, flow cytometry, mother/daughter gates (AID 2271;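 active means GFP response above 150% of the DMSO control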;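 further: ratio of sample to DMSO plate mean so 100% equals DMSO level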); details: S. cerevisiae LAP4-GFP strain, 3 h, at 10 µM, stronger effect = higher value
# [8] = modulators of MEP2-GFP levels in yeast, confirmation, S. cerevisiae, flow cytometry GFP, cherry picks (AID 2272;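 active means GFP response above 150% of the DMSO control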;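 further: ratio of well signal to plate DMSO mean so 100% equals DMSO level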); details: S. cerevisiae MEP2-GFP strain, 3 h, at 10 µM, stronger effect = higher value
# [9] = AGP1-GFP expression modulators, hit retest, confirmation, cell-based, flow cytometry, S. cerevisiae, cherry picks (AID 2273;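 active means GFP response above 150% of the DMSO level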;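 further: median GFP channel fluorescence over the whole cell population gate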); details: S. cerevisiae AGP1-GFP strain, 3 h, at 10 µM
# [10] = modulators of CIT2-GFP expression in yeast, confirmation, S. cerevisiae, GFP fusion, cherry picks, mother/daughter gates (AID 2274;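 active means GFP response above 150% of the DMSO level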); details: S. cerevisiae CIT2-GFP strain, flow cytometry, 3 h, at 10 µM, stronger effect = higher value
# [11] = target: Regulator of G-protein signaling 16 (Homo sapiens) (UniProt O15492); assay: modulators of RGS–Galpha-o binding, primary screen, biochemical, multiplexed beads, flow cytometry, RGS4/7/8/16/19 (AID 1504); details: multiplexed bead flow cytometry, measured here: RGS16 interaction, at 10 µM;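 further: fluorescently labeled Galpha-o bound to GDP with aluminium fluoride binding biotinylated RGS beads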
# [12] = target: Regulator of G-protein signaling 4 (Homo sapiens) + Guanine nucleotide-binding protein G(o) subunit alpha (Homo sapiens) (UniProt P49798+P09471); assay: as above; details: multiplexed bead flow cytometry, at 10 µM
# Chain of Regulator of G-protein signaling 4 (Homo sapiens) + Guanine nucleotide-binding protein G(o) subunit alpha (Homo sapiens) (P09471 whole entry, looked up): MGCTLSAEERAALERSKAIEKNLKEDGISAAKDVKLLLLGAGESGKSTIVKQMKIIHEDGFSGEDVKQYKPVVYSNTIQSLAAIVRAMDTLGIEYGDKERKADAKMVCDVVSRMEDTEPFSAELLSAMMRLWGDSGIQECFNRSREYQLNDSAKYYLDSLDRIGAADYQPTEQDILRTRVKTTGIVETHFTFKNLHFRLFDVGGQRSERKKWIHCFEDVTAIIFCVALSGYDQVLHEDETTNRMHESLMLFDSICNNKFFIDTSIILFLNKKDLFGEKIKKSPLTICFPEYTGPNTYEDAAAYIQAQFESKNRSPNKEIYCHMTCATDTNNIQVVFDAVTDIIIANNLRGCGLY
# Chain of Regulator of G-protein signaling 4 (Homo sapiens) + Guanine nucleotide-binding protein G(o) subunit alpha (Homo sapiens) (P49798 whole entry, looked up): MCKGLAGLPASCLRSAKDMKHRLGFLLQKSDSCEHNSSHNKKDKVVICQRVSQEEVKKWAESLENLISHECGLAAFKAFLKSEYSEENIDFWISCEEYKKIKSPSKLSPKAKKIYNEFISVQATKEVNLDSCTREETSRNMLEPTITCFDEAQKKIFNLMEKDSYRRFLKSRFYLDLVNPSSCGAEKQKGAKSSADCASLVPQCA
# [13] = target: Regulator of G-protein signaling 7 (Homo sapiens) (UniProt P49802); assay: as above; details: multiplexed bead flow cytometry, measured here: RGS7 interaction, at 10 µM
# [14] = target: Regulator of G-protein signaling 8 (Homo sapiens) (UniProt P57771); assay: as above; details: multiplexed bead flow cytometry, measured here: RGS8 interaction, at 10 µM
# [15] = disruption of biotin probe capture by avidin, counter-screen for RGS protein interaction modulators, biochemical, flow cytometry, bead-based (AID 1783;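 active means inhibition above 50%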;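 further: median green fluorescence of gated singlet beads compared with DMSO control wells; 0% = DMSO wells and 100% = complete loss of bead fluorescence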); details: streptavidin beads, fluorescein-biotin binding, at 10 µM, stronger effect = higher value
# [16] = target: Guanine nucleotide-binding protein G(o) subunit alpha (Homo sapiens) (UniProt P09471); assay: RGS8-Galphao binding modulators, confirmation, biochemical, multiplexed bead flow cytometry, single concentration (AID 1836; in the data active means binding response below about 72% or above about 130%; inactive means in between;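 further: Galphao activated as GDP AlF4 complex before binding bead RGS8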); details: bead-based flow cytometry RGS8-Galphao binding, fluorescence; at 10 µM; actives lie on both sides
# Chain of Guanine nucleotide-binding protein G(o) subunit alpha (Homo sapiens) (P09471 whole entry, looked up): as the sequence (P09471 whole entry, looked up) above
# [17] = target: Guanine nucleotide-binding protein G(o) subunit alpha (Homo sapiens) (UniProt P09471); assay: RGS7-Galphao binding modulators, confirmation, biochemical, multiplexed bead flow cytometry, single concentration (AID 1837; in the data active means response below about 75% or above about 130%; inactive means in between;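 further: fluorescent Galphao activated with GDP and aluminum fluoride binding bead-coupled RGS7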); details: bead-based flow cytometry RGS7-Galphao binding; at 10 µM; actives lie on both sides
# [18] = target: Regulator of G-protein signaling 16 (Homo sapiens) + Guanine nucleotide-binding protein G(o) subunit alpha (Homo sapiens) (UniProt O15492+P09471); assay: modulators of RGS16-Galphao protein binding, confirmation, biochemical, single concentration, multiplexed bead flow cytometry (AID 1838; in the data active means response below about 74% or above about 130%; inactive means in between;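 further: Galphao activated as the GDP aluminium fluoride complex binding bead-coupled RGS16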); details: bead-based flow cytometry, at 10 µM, actives lie on both sides
# Chain of Regulator of G-protein signaling 16 (Homo sapiens) + Guanine nucleotide-binding protein G(o) subunit alpha (Homo sapiens) (O15492 whole entry, looked up): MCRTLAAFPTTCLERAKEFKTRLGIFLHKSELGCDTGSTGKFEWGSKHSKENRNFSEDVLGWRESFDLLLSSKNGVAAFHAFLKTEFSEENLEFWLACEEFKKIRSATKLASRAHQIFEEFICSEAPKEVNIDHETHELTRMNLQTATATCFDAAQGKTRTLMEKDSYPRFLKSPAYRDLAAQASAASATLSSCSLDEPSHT
# Chain of Regulator of G-protein signaling 16 (Homo sapiens) + Guanine nucleotide-binding protein G(o) subunit alpha (Homo sapiens) (P09471 whole entry, looked up): as the sequence (P09471 whole entry, looked up) above
# [19] = target: Guanine nucleotide-binding protein G(o) subunit alpha (Homo sapiens) (UniProt P09471); assay: modulators of RGS4-Galphao protein binding, confirmation, biochemical, single concentration, multiplexed bead flow cytometry (AID 1840; in the data active means binding response below about 74% or above about 130%; inactive means in between); details: at 10 µM, actives lie on both sides
# [20] = target: Guanine nucleotide-binding protein G(o) subunit alpha (Homo sapiens) + Regulator of G-protein signaling 19 (Homo sapiens) (UniProt P09471+P49795); assay: regulators of RGS19-Galphao binding, confirmation, biochemical, single point, multiplexed bead flow cytometry (AID 1841; in the data active means response below about 50% or above about 160%; inactive means in between;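 further: 100% = no compound control and 0% = blank background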); details: bead-based flow cytometry RGS19-Galphao binding; at 10 µM; actives lie on both sides
# Chain of Guanine nucleotide-binding protein G(o) subunit alpha (Homo sapiens) + Regulator of G-protein signaling 19 (Homo sapiens) (P09471 whole entry, looked up): as above
# Chain of Guanine nucleotide-binding protein G(o) subunit alpha (Homo sapiens) + Regulator of G-protein signaling 19 (Homo sapiens) (P49795 whole entry, looked up): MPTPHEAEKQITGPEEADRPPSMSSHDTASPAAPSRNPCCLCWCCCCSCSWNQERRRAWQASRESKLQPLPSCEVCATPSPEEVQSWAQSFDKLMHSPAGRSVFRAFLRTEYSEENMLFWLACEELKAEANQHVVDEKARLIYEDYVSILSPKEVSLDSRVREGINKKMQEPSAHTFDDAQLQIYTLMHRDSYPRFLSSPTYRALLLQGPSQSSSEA
# [21] = measured here: daughter cell gate
# [22] = measured here: mother cell gate
smiles,measurement,setting,value
Cc1ccc(-n2c(O)c(/C=N/c3ncc(Br)cc3Br)c(=O)[nH]c2=O)cc1,outcome,[1],inactive
same,"fluorescence, percent of control (lower = inhibition)",[2],49.1%
same,outcome,[3],inactive
same,"GTP binding signal, raw median fluorescence (lower = inhibition) (MCF (arbitrary fluorescence units))",[4],59.9
same,outcome,[5],inactive
O=C1C(=O)c2ccccc2-c2ccccc21,GFP response vs DMSO,[6],122% (inactive)
same,GFP response vs DMSO,[6]; [21],106%
same,GFP response vs DMSO,[6]; [22],116%
same,GFP response relative to DMSO,[7],171% (active)
same,GFP response relative to DMSO,[7]; measured here: daughter cell gate response,143%
same,GFP response relative to DMSO,[7]; measured here: mother cell gate response,169%
same,GFP response vs DMSO,[8],117% (inactive)
same,"GFP response, % of DMSO",[9],126% (inactive)
same,"GFP response, % of DMSO",[10],88.7% (inactive)
same,"GFP response, % of DMSO",[10]; [21],89.9%
same,"GFP response, % of DMSO",[10]; [22],82.6%
CCOC(=O)c1c(NC(=O)c2c(N)n(CCCOC)c3nc4ccccc4nc23)sc2c1CCCC2,outcome,[1],inactive
same,"fluorescence, percent of control (lower = inhibition)",[2],77.3%
same,outcome,[3],inactive
same,"GTP binding signal, raw median fluorescence (lower = inhibition) (MCF (arbitrary fluorescence units))",[4],151
same,outcome,[5],inactive
CC(C)N(CC#CCC1(O)c2ccccc2-c2ccccc21)C(C)C,RGS16–Galpha-o binding response,[11],180%
same,RGS4–Galpha-o binding response,[12],106% (active)
same,RGS7–Galpha-o binding response,[13],107%
same,RGS8–Galpha-o binding response,[14],122%
same,inhibition,[15],0.7% (inactive)
same,binding response (% of control),[16],98.5% (inactive)
same,response (percent of control binding),[17],99.5% (inactive)
same,response (% of control binding),[18],101% (inactive)
same,binding response (% of control),[19],99.5% (inactive)
same,response (percent of control binding),[20],110% (inactive)
CCOCCCn1c(N)c(C(=O)Nc2sc3c(c2C(=O)OC)CCCC3)c2nc3ccccc3nc21,outcome,[1],inactive
same,"fluorescence, percent of control (lower = inhibition)",[2],64.4%
same,outcome,[3],inactive
same,"GTP binding signal, raw median fluorescence (lower = inhibition) (MCF (arbitrary fluorescence units))",[4],127
same,outcome,[5],inactive
O=C1NC(=S)N(Cc2ccco2)C(=O)/C1=C\c1cccs1,outcome,[1],inactive
same,"fluorescence, percent of control (lower = inhibition)",[2],54.7%
same,outcome,[3],inactive
same,"GTP binding signal, raw median fluorescence (lower = inhibition) (MCF (arbitrary fluorescence units))",[4],167
same,outcome,[5],inactive
O=C1CN=C(c2ccccc2)c2cc(Br)ccc2N1Cc1cc(=O)n2ccccc2n1,outcome,[1],inactive
same,"fluorescence, percent of control (lower = inhibition)",[2],47.5%
same,"GTP binding signal, raw median fluorescence (lower = inhibition) (MCF (arbitrary fluorescence units))",[4],216
same,outcome,[5],inactive
O=c1[nH]c(=S)[nH]c(O)c1N=Nc1ccc(S(=O)(=O)N2CCc3ccccc32)cc1,outcome,[1],inactive
same,"fluorescence, percent of control (lower = inhibition)",[2],44.9%
same,outcome,[3],inactive
same,"GTP binding signal, raw median fluorescence (lower = inhibition) (MCF (arbitrary fluorescence units))",[4],312
same,outcome,[5],inactive
COCCCn1c(N)c(C(=O)Nc2sc3c(c2C(=O)OC)CCCC3)c2nc3ccccc3nc21,outcome,[1],inactive
same,"fluorescence, percent of control (lower = inhibition)",[2],85.2%
same,outcome,[3],inactive
same,"GTP binding signal, raw median fluorescence (lower = inhibition) (MCF (arbitrary fluorescence units))",[4],139
same,outcome,[5],inactive
